# Results from PubChem BioAssay.
# Activity calls are given as the source filed them.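 The calls were made as follows, unless noted: active = normalized viability below 100% at a tested concentration; inactive = the rest.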
# Columns and labels:
# [1] = viability loss with induced miR-34 in A549 – imaging, A549 dox-inducible miR-34, nuclei and caspase counts, primary screen (AID 1347080;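 active = compounds whose cell count with miR-34 switched on is under 0.7 times the count with it off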); conditions: A549 miR-34 inducible, Hoechst nuclei count, 48 h
# [2] = MELAS cybrid and Rieske KO viability enhancers – cell-based, MELAS cybrids, Rieske KO mouse fibroblasts, CellTiter-Glo, primary screen (AID 1508586;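 active = mean z-score across replicates of 1.96 or higher in either the MELAS or the Rieske mutant cell line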;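 also: z relative to plate mean and SD of compound and empty wells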); conditions: low glucose
# [3] = drug combination growth inhibition, ovarian cancer – cell-based, oncology-focused library, rucaparib conditional, profiling panel (AID 1508598); conditions: patient-derived ovarian cancer cells, CellTiter-Glo viability, 144 h, stronger effect = lower value
# [4] = galactose survival enhancers in mitochondrial complex I cybrids – cell-based, galactose medium, ATP luminescence, primary screen (AID 1645843;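 active = z-score of at least 1.8 in each of two replicates, scored against plate mean and spread of sample wells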;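 also: positive z means more ATP and so rescue of galactose-driven cybrid death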); conditions: complex I mutant cybrid cells, 72 h, stronger effect = higher value
# [5] = P. berghei load reduction in hepatocytes – cell-based, HepG2, luciferase luminescence, HepG2 viability, primary screen (AID 624349; in the data active = parasite load remaining mostly below about 12%, no sharp cut-off; inactive = mostly above about 10%;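 also: 100% = mean of DMSO negative control wells on the same plate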); conditions: P. berghei liver stage in HepG2, luciferase luminescence, concentration not given here; parasite load remaining: stronger effect = lower value; viability: measured here: HepG2 viability without parasites
# [6] = target: NAD(+) hydrolase SARM1 (Homo sapiens) (UniProt Q6SZW1); experiment: blocking NAD cleavage by SARM1 SAM-TIR – cell lysate, NAD-Glo luminescence (AID 1508614;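 active = compound whose remaining NAD level is above about 45 nM, limit read from the data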;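 also: higher remaining NAD means stronger inhibition of SARM1 NADase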); conditions: SAM-TIR HEK293T lysate NADase, at 1 µM, stronger effect = higher value
# NAD(+) hydrolase SARM1 (Homo sapiens), sequence (Q6SZW1 whole entry, looked up): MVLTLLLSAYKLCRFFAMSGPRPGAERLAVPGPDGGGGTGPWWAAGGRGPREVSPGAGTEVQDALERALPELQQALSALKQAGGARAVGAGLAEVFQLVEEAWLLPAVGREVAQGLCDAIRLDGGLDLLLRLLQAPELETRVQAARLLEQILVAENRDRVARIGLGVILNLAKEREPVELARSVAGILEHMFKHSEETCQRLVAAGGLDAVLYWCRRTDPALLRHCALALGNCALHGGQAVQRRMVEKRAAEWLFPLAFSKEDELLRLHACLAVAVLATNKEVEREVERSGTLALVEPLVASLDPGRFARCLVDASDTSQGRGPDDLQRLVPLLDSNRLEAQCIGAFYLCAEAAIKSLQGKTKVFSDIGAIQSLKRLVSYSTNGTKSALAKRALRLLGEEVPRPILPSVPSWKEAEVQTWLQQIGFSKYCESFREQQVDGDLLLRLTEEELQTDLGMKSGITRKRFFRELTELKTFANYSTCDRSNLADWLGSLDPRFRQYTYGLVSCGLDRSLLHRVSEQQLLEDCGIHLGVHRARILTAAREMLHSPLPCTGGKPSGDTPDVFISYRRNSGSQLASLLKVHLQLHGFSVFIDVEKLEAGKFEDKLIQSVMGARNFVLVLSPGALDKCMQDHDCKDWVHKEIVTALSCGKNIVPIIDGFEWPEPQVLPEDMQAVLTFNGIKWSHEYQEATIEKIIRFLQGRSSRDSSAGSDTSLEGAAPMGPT
# [7] = stronger effect = lower value, cell number ratio, induced over uninduced
# [8] = measured here: relative caspase fold change +Dox/-Dox
# [9] = measured here: total cells with miR-34 induction, stronger effect = lower value
# [10] = measured here: total cells without miR-34 induction
# [11] = MELAS cybrid survival, CellTiter-Glo 48 h, stronger effect = higher value
# [12] = Rieske KO mouse fibroblast survival, CellTiter-Glo 72 h
smiles,measurement,setting,value
CC(=O)O[C@@]1(C(C)=O)CC[C@H]2[C@@H]3C=C(C)C4=CC(=O)CC[C@]4(C)[C@@H]3CC[C@@]21C,fold change,[1]; [7],0.871 (inactive)
same,fold change,[1]; [8],0.828
same,cell count,[1]; [9],6160
same,cell count,[1]; [10],7070
same,z-score,[2]; [11],-0.515 (inactive)
same,z-score,[2]; [12],0.339
same,viability,"[3]; at 0.000305 µM, OCI-C5x cells, with rucaparib 10 µM, 100% = cells with rucaparib alone",94.9% (active)
same,viability,"[3]; at 0.000305 µM, OCI-C5x cells, without rucaparib",104% (inactive)
same,viability,"[3]; at 0.000305 µM, OCI-P5x cells, with rucaparib 20 µM, 100% = cells with rucaparib alone",96.4% (active)
same,viability,"[3]; at 0.000305 µM, OCI-P5x cells, without rucaparib",104% (inactive)
same,viability,"[3]; at 0.00122 µM, OCI-C5x cells, with rucaparib 10 µM, 100% = cells with rucaparib alone",107% (inactive)
same,viability,"[3]; at 0.00122 µM, OCI-C5x cells, without rucaparib",97.6% (active)
same,viability,"[3]; at 0.00122 µM, OCI-P5x cells, with rucaparib 20 µM, 100% = cells with rucaparib alone",99.8% (active)
same,viability,"[3]; at 0.00122 µM, OCI-P5x cells, without rucaparib",100% (inactive)
same,viability,"[3]; at 0.00488 µM, OCI-C5x cells, with rucaparib 10 µM, 100% = cells with rucaparib alone",102% (inactive)
same,viability,"[3]; at 0.00488 µM, OCI-C5x cells, without rucaparib",101% (inactive)
same,viability,"[3]; at 0.00488 µM, OCI-P5x cells, with rucaparib 20 µM, 100% = cells with rucaparib alone",99.9% (active)
same,viability,"[3]; at 0.00488 µM, OCI-P5x cells, without rucaparib",96.3% (active)
same,viability,"[3]; at 0.0195 µM, OCI-C5x cells, with rucaparib 10 µM, 100% = cells with rucaparib alone",100% (inactive)
same,viability,"[3]; at 0.0195 µM, OCI-C5x cells, without rucaparib",99.3% (active)
same,viability,"[3]; at 0.0195 µM, OCI-P5x cells, with rucaparib 20 µM, 100% = cells with rucaparib alone",96.9% (active)
same,viability,"[3]; at 0.0195 µM, OCI-P5x cells, without rucaparib",93.1% (active)
same,viability,"[3]; at 0.0781 µM, OCI-C5x cells, with rucaparib 10 µM, 100% = cells with rucaparib alone",98.1% (active)
same,viability,"[3]; at 0.0781 µM, OCI-C5x cells, without rucaparib",94.7% (active)
same,viability,"[3]; at 0.0781 µM, OCI-P5x cells, with rucaparib 20 µM, 100% = cells with rucaparib alone",100% (inactive)
same,viability,"[3]; at 0.0781 µM, OCI-P5x cells, without rucaparib",100% (inactive)
same,viability,"[3]; at 0.313 µM, OCI-C5x cells, with rucaparib 10 µM, 100% = cells with rucaparib alone",116% (inactive)
same,viability,"[3]; at 0.313 µM, OCI-C5x cells, without rucaparib",90.3% (active)
same,viability,"[3]; at 0.313 µM, OCI-P5x cells, with rucaparib 20 µM, 100% = cells with rucaparib alone",92.2% (active)
same,viability,"[3]; at 0.313 µM, OCI-P5x cells, without rucaparib",89.7% (active)
same,viability,"[3]; at 1.25 µM, OCI-C5x cells, with rucaparib 10 µM, 100% = cells with rucaparib alone",116% (inactive)
same,viability,"[3]; at 1.25 µM, OCI-C5x cells, without rucaparib",92.1% (active)
same,viability,"[3]; at 1.25 µM, OCI-P5x cells, with rucaparib 20 µM, 100% = cells with rucaparib alone",89.9% (active)
same,viability,"[3]; at 1.25 µM, OCI-P5x cells, without rucaparib",82.2% (active)
same,viability,"[3]; at 5 µM, OCI-C5x cells, with rucaparib 10 µM, 100% = cells with rucaparib alone",111% (inactive)
same,viability,"[3]; at 5 µM, OCI-C5x cells, without rucaparib",93.9% (active)
same,viability,"[3]; at 5 µM, OCI-P5x cells, with rucaparib 20 µM, 100% = cells with rucaparib alone",84.5% (active)
same,viability,"[3]; at 5 µM, OCI-P5x cells, without rucaparib",82.1% (active)
O=C1CN(c2ncnc3nc[nH]c23)CCN1CCc1ccccc1,fold change,[1]; [7],0.93 (inactive)
same,fold change,[1]; [8],1.88
same,cell count,[1]; [9],8450
same,cell count,[1]; [10],9080
same,z-score,[2]; [11],-0.834 (inactive)
same,z-score,[2]; [12],-0.816
same,z-score,[4],-0.58 (inactive)
COc1cccc2c(=O)n(C(C)Cn3cccn3)cnc12 (configuration not stated),fold change,[1]; [7],0.936 (inactive)
same,fold change,[1]; [8],1.36
same,cell count,[1]; [9],9030
same,cell count,[1]; [10],9650
same,z-score,[2]; [11],-0.113 (inactive)
same,z-score,[2]; [12],-1.21
same,z-score,[4],-0.305 (inactive)
O=C1CN(c2ncnc3sccc23)CCN1Cc1cccc(F)c1,fold change,[1]; [7],0.826 (inactive)
same,fold change,[1]; [8],1.63
same,cell count,[1]; [9],4730
same,cell count,[1]; [10],5730
same,z-score,[2]; [11],-0.104 (inactive)
same,z-score,[2]; [12],0.0557
same,z-score,[4],3.78 (active)
CO/N=C(\C(=O)N[C@@H]1C(=O)N2C(C(=O)O)=C(C[N+]3(C)CCCC3)CS[C@H]12)c1csc(N)n1,parasite load remaining,[5],85.4% (inactive)
same,viability,[5],76.2%
same,fold change,[1]; [7],0.925 (inactive)
same,fold change,[1]; [8],0.702
same,cell count,[1]; [9],8990
same,cell count,[1]; [10],9720
same,z-score,[2]; [11],-1.62 (inactive)
same,z-score,[2]; [12],-0.496
same,remaining NAD,[6],10 nM (inactive)
COc1cccc2ccc(-c3nnc4ccccn34)nc12,fold change,[1]; [7],0.871 (inactive)
same,fold change,[1]; [8],1.83
same,cell count,[1]; [9],7320
same,cell count,[1]; [10],8400
same,z-score,[2]; [11],-0.646 (inactive)
same,z-score,[2]; [12],0.957
same,z-score,[4],-0.595 (inactive)
Nc1nc2cc(C(=O)N3CCN(C(=O)c4ccco4)CC3)ccc2s1,fold change,[1]; [7],0.879 (inactive)
same,fold change,[1]; [8],1.74
same,cell count,[1]; [9],8870
same,cell count,[1]; [10],10100
same,z-score,[2]; [11],-0.277 (inactive)
same,z-score,[2]; [12],-0.24
same,z-score,[4],-0.565 (inactive)
